Results reported in PubChem BioAssay.
Active and inactive are the calls of the source. Unless noted, no rule for the calls is given here.

What was measured:
[1] = A549 cell viability effects, profiling panel, calcein-AM fluorescence, 48 h, basal (AID 1162); settings: higher = more signal; also: test concentration not given here
[2] = adipocyte viability effects, profiling panel, cell-based, 3T3-L1 adipocytes, calcein-AM fluorescence, 48 h, basal (AID 1163); settings: 3T3-L1 adipocytes viability, higher = more signal; also: test concentration not given here
[3] = HepG2 cell viability effects, profiling panel, calcein-AM fluorescence, 48 h, basal (AID 1164); settings: higher = more signal; also: test concentration not given here
[4] = MM1S cell viability effects, profiling panel, calcein-AM fluorescence, 48 h, basal (AID 1165); settings: higher = more signal;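 also: viability of MM1S multiple myeloma cells under basal unstimulated conditions; test concentration not given here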
[5] = basal RPMI8226 viability, no added stimulus, profiling panel, cell-based, calcein-AM fluorescence, 48 h, PK04 Diversity Set (AID 1166); settings: RPMI8226 myeloma viability, higher = more signal;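 also: cells grown under basal conditions without added stimulus; test concentration not given here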
[6] = basal HepG2 mitochondrial membrane potential changes, profiling panel, cell-based, JC-1 fluorescence, 24 h, 100 nL compound (AID 1167); settings: higher = more signal; also: test concentration not given here
[7] = basal 3T3-L1 adipocyte mitochondrial potential changes, profiling panel, cell-based, JC-1 fluorescence, 3T3-L1 adipocytes, 24 h, 100 nL compound (AID 1168); settings: JC-1 mitochondrial fluorescence, higher = more signal, called active from +8 up or from −8 down; also: test concentration not given here
[8] = basal RPMI8226 mitochondrial membrane potential changes, profiling panel, cell-based, JC-1 fluorescence, 24 h, 100 nL compound (AID 1169); settings: RPMI8226 myeloma, JC-1 mitochondrial potential fluorescence, higher = more signal; also: test concentration not given here
[9] = basal MM1S mitochondrial membrane potential changes, profiling panel, cell-based, JC-1 fluorescence, 24 h, 100 nL compound (AID 1170); settings: higher = more signal; also: test concentration not given here
[10] = A549 lung cancer cell viability effects, profiling panel, resazurin fluorescence, 24 h, PK04 Diversity Set (AID 1171); settings: higher = more signal, called active from +8 up or from −8 down; also: test concentration not given here
[11] = HepG2 liver cancer cell viability effects, profiling panel, resazurin fluorescence, 24 h, PK04 Diversity Set (AID 1172); settings: higher = more signal; also: test concentration not given here
[12] = basal S. cerevisiae growth modulation, no modifier, primary screen, OD600, strain BY4716, 24 h, basal condition (AID 1173); settings: OD600, 24 h, higher = more signal, called active from +8 up or from −8 down
[13] = MM1S myeloma cell viability, profiling panel, resazurin fluorescence, basal, 24 h, PK04 Diversity Set (AID 1174); settings: higher = more signal, called active from +8 up or from −8 down;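 also: MM1S multiple myeloma cell line; test concentration not given here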
[14] = biological target: Dihydroorotate dehydrogenase (quinone), mitochondrial (Plasmodium falciparum (isolate 3D7)) (UniProt Q08210); assay: PfDHODH enzyme inhibitors, primary screen, biochemical, C-terminal His tag, absorbance 600 nm (AID 1175); settings: DCIP absorbance 600 nm, higher = more signal, called active from +8 up or from −8 down;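 also: recombinant parasite enzyme with a five histidine tag at its C terminus; test concentration not given here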
[15] = P. aeruginosa biofilm formation inhibitors, primary screen, strain PAO1, LB-PBS medium, absorbance 600 nm (AID 1176); also: test concentration not given here; settings: P. aeruginosa PAO1 growth/biofilm, A600, 12 h; higher = more signal
[16] = S. cerevisiae RM11-1a growth modifiers, primary screen, strain RM11-1a, OD600, basal, 24 h (AID 1177); settings: OD600, 24 h, higher = more signal, called active from +8 up or from −8 down;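 also: cultures grown under basal conditions with no added stressor; test concentration not given here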
[17] = E. coli acrAB mutant growth effects, primary screen, E. coli filamentation inducers, strain DRC39, OD650, 24 h (AID 1178); settings: higher = more signal, called active from +8 up or from −8 down;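 also: growth measured as culture turbidity by optical density at 650 nm; test concentration not given here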
[18] = E. coli acrAB mutant growth effects, primary screen, E. coli filamentation inducers, strain DRC39, OD650, 48 h (AID 1179);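 also: screen aims at cell division blockers that make cells filament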; settings: E. coli DRC39 delta-acrAB growth, higher = more signal, called active from +8 up or from −8 down
[19] = RPMI8226 myeloma cell viability, profiling panel, resazurin fluorescence, basal, 24 h, PK04 Diversity Set (AID 1180); settings: higher = more signal;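 also: RPMI8826 multiple myeloma cell line at 5000 cells per well; test concentration not given here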
[20] = biological target: E3 ubiquitin-protein ligase XIAP (Homo sapiens) (UniProt P98170); assay: XIAP binders, primary screen, biophysical, small-molecule microarray, fluorescence 635 nm (AID 1181); settings: small-molecule microarray binding, higher = more signal;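 also: score merges 667 nm emission and signal to noise over triplicate slides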
Sequence of E3 ubiquitin-protein ligase XIAP (Homo sapiens) (P98170 whole entry, looked up): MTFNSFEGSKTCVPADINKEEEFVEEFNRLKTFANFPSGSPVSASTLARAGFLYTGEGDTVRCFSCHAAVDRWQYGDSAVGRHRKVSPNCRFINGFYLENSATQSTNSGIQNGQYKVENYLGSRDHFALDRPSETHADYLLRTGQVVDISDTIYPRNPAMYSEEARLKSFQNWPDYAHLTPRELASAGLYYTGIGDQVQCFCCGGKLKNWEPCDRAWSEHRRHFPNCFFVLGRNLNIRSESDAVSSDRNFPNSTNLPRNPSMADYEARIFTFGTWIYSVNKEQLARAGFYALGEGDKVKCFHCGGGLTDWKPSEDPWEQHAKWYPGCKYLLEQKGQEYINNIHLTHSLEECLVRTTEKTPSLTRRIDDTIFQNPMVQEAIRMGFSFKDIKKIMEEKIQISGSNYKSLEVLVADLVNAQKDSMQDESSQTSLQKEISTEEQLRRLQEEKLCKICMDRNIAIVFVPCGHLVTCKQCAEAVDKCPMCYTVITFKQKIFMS

Sequence of Dihydroorotate dehydrogenase (quinone), mitochondrial (Plasmodium falciparum (isolate 3D7)) (Q08210 whole entry, looked up): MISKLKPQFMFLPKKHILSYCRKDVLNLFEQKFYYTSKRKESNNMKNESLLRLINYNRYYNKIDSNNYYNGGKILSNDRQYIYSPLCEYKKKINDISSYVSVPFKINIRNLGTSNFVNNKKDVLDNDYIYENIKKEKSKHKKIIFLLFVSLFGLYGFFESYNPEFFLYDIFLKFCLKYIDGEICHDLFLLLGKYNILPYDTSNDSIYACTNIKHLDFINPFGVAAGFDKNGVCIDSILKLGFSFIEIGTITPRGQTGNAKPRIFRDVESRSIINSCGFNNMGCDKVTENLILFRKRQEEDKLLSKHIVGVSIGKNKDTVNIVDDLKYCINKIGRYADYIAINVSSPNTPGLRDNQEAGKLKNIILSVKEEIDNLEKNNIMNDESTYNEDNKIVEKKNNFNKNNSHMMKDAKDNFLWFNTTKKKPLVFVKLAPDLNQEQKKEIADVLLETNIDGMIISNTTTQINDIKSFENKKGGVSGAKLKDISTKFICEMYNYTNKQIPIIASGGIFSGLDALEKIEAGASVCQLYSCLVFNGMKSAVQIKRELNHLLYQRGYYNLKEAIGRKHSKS

Structure (SMILES)	z-score [1]	z-score [2]	z-score [3]	z-score [4]	z-score [5]	z-score [6]	z-score [7]	z-score [8]	z-score [9]	z-score [10]	z-score [11]	z-score [12]	z-score [13]	composite z-score [14]	z-score [15]	z-score [16]	z-score [17]	z-score [18]	z-score [19]	composite z-score [20]
C=CC[C@]1(C(=O)O)N=C(c2ccc(OCCCO)cc2)O[C@H]1c1ccccc1CN=[N+]=[N-]	1.32	-1.06	0.243	0.869	0.293	-0.131	0.0284 (inactive)	-0.57	-0.587	-0.506 (inactive)	0.13	-0.518 (inactive)	-2.6 (inactive)	0.381 (inactive)	-0.555 (inactive)	0.363 (inactive)	0.104 (inactive)	0.619 (inactive)	-0.728	0.117
COc1ccc([Si](C)(C)[C@@H]2[C@@H](CCO)O[C@]3(C(=O)N(Cc4cccc(N(C=O)c5ccccc5)c4)c4ccccc43)[C@H]2C)cc1	-1.54	1.72	-0.854	-1.12	-1.68	0.719	-0.0903 (inactive)	-0.881	0.0823	-2.24 (inactive)	-2.41	1.27 (inactive)	-3.21 (inactive)	-0.82 (inactive)	-0.0818 (inactive)	4.68 (inactive)	-0.818 (inactive)	-1.62 (inactive)	-2.73	0.0449
CC(C)(C)OC(=O)CC[C@@]1(C(=O)NCC(O)CO)N=C(c2ccc(OCCCO)cc2)O[C@@H]1c1ccccc1 (stereo not given in full)	-0.0139	-1.09	1.92	-0.607	-0.0321	1.93	-0.144 (inactive)	-0.0607	-0.844	-0.387 (inactive)	0.38	-0.205 (inactive)	-0.542 (inactive)	-0.73 (inactive)	0.671 (inactive)	0.0191 (inactive)	-0.529 (inactive)	0.108 (inactive)	-0.397	0.0785
[N-]=[N+]=NCc1ccccc1[C@H]1OC(c2ccc(OCCCO)cc2)=N[C@@]1(Cc1ccccc1)C(=O)NCC(O)CO (stereo not given in full)	0.347	-0.445	0.547	-1.9	-1.36	0.831	-0.699 (inactive)	-0.399	-1.11	0.951 (inactive)	1.59	-0.366 (inactive)	-0.327 (inactive)	-0.313 (inactive)	2.25 (inactive)	-0.405 (inactive)	-0.329 (inactive)	-0.279 (inactive)	-0.435	0.459
C=C(CCCC)C(=O)CC[C@H](OC(C)=O)c1ccc(CO)o1	-0.0395	1.87	-0.576	-1.65	-0.0314	0.299	1.14 (inactive)	0.0658	0.376	-0.485 (inactive)	-0.658	-0.948 (inactive)	0.982 (inactive)	-1.66 (inactive)	-0.0221 (inactive)	0.285 (inactive)	0.668 (inactive)	-0.968 (inactive)	0.496	0.343
Cc1ccc(S[C@]2(C(=O)NCCCN(C)C)CC(=O)N(C(C)C)[C@@H]2c2ccc(CO)cc2I)cc1	2.16	-0.054	0.498	-3.07	-1.37	2.47	1.06 (inactive)	-0.423	-2.32	0.505 (inactive)	0.533	-3.52 (inactive)	-3.69 (inactive)	-0.0857 (inactive)	0.668 (inactive)	-1.31 (inactive)	0.847 (inactive)	1.52 (inactive)	-2.67	-0.145
O=C1O[C@@H](c2ccccc2)[C@@H](c2ccccc2)N2[C@@H](c3ccc(O)cc3)[C@]3(C(=O)Nc4ccccc43)[C@@H](C(=O)N3CCCCCCC3)[C@H]12	-0.871	0.616	0.404	-0.391	-2.29	-1.79	0.145 (inactive)	-0.659	0.0147	-1.09 (inactive)	0.305	0.189 (inactive)	-1.05 (inactive)	0.0791 (inactive)	1.34 (inactive)	1.19 (inactive)	0.36 (inactive)	-1.16 (inactive)	-1.01	0.613
COC(=O)[C@@]1(Cc2ccc(F)cc2)[C@H]2c3cc(C(=O)N4CCCC4)n(Cc4ccc(Cl)c(C(F)(F)F)c4)c3C[C@H]2CN1C(=O)c1ccccc1	-0.463	-0.286	-0.452	-0.604	-2.4	1.09	-1.33 (inactive)	-0.673	-1.96	-1.53 (inactive)	-1.03	1.55 (inactive)	-2.02 (inactive)	0.0979 (inactive)	0.84 (inactive)	0.78 (inactive)	-0.178 (inactive)	0.272 (inactive)	-3.32	0.553
COC(=O)[C@@]1(Cc2ccc(F)cc2)[C@H]2c3cc(C(=O)N(C)C)n(Cc4ccccn4)c3C[C@H]2CN1C(=O)c1ccccc1	-1.48	0.311	0.291	0.263	-0.519	-0.21	-0.858 (inactive)	-0.715	-1.01	0.45 (inactive)	1.15	0.0864 (inactive)	0.548 (inactive)	-0.171 (inactive)	-0.126 (inactive)	-0.319 (inactive)	-0.389 (inactive)	-0.42 (inactive)	0.35	0.332
C=C(C(=O)CC[C@@H](OC(=O)c1cccnc1)c1ccc(CO)o1)C(C)C	-0.628	0.153	-0.545	-1.06	-0.56	-1.3	0.0907 (inactive)	0.283	0.48	-0.297 (inactive)	0.158	-0.708 (inactive)	0.285 (inactive)	-0.0661 (inactive)	0.437 (inactive)	0.113 (inactive)	-0.391 (inactive)	-0.562 (inactive)	0.594	0.396
C=CCN1C(=O)[C@]2(Cc3ccccc31)N=C(c1ccc(OCCCO)cc1)O[C@@H]2c1ccccc1	-0.686	-0.201	-0.377	-0.9	-3.41	-0.844	1.83 (inactive)	-1.11	-0.672	-2.13 (inactive)	-1.05	-2.22 (inactive)	-1.48 (inactive)	-0.699 (inactive)	0.134 (inactive)	0.821 (inactive)	-1.3 (inactive)	-0.802 (inactive)	-1.33	-0.0062
C=C(CCCC)/C(=C/C[C@@H](OC(=O)c1ccncc1)c1ccc(CO)o1)c1cc(C(=O)OC)ccc1OC	1.25	-0.1	0.743	-2.63	-2.58	0.0818	-0.239 (inactive)	-0.812	-2.01	-0.269 (inactive)	0.116	-0.973 (inactive)	-0.864 (inactive)	-5.02 (inactive)	0.847 (inactive)	-0.513 (inactive)	1.15 (inactive)	0.84 (inactive)	-0.466	0.508
COC(=O)c1c(CC[C@@H](CO)NC(=O)Nc2ncn[nH]2)oc(C(=O)Cc2ccccc2)c1C(=O)OC	-0.0782	-0.927	-0.314	0.226	0.343	-0.808	0.765 (inactive)	0.0444	-0.286	0.199 (inactive)	0.172	-0.62 (inactive)	0.059 (inactive)	0.593 (inactive)	0.55 (inactive)	-0.382 (inactive)	0.536 (inactive)	0.434 (inactive)	0.36	-0.0952
CO[C@H]1O[C@H](CO)[C@@H](OC(=O)Nc2ccccc2-c2ccccc2)[C@H](OC(=O)Nc2ccccc2-c2ccccc2)[C@H]1OC(=O)Nc1ccccc1-c1ccccc1	-1.46	1.22	-1.31	-1.4	-1.44	-0.0136	0.908 (inactive)	-0.87	0.116	-2.56 (inactive)	-1.04	1.95 (inactive)	-1.6 (inactive)	-0.236 (inactive)	1.45 (inactive)	4.43 (inactive)	0.494 (inactive)	-0.0039 (inactive)	-1.6	1.26
NC(=O)NCC#Cc1ccc2c(c1)[C@]1(C(=O)N2)[C@H](c2ccccc2OCCO)N2[C@H](c3ccccc3)[C@H](c3ccccc3)OC(=O)[C@H]2[C@@H]1C(=O)N1CCCCCCC1	-0.169	0.73	0.231	-0.0358	0.236	-0.978	0.303 (inactive)	-0.498	0.143	0.414 (inactive)	-0.0969	-0.0475 (inactive)	0.755 (inactive)	0.417 (inactive)	1.92 (inactive)	0.899 (inactive)	-0.315 (inactive)	-0.127 (inactive)	0.966	0.202
O=C(NCc1ccccc1)[C@@H]1c2ccccc2C(=O)N(C2CCCCC2)[C@H]1c1ccc(CO)cc1	1.53	-0.116	1.54	0.499	-0.0572	2.46	0.401 (inactive)	0.739	-0.531	-0.222 (inactive)	-0.178	0.0854 (inactive)	-0.765 (inactive)	0.0557 (inactive)	0.0993 (inactive)	0.138 (inactive)	0.0692 (inactive)	0.268 (inactive)	-1.7	0.117
CO[C@H]1O[C@H](CO)[C@@H](OC(=O)Nc2cccc(F)c2)[C@H](OC(=O)Nc2ccccc2-c2ccccc2)[C@@H]1OC(=O)Nc1ccccc1-c1ccccc1	-2.35	0.63	-1.85	-2.28	-2.37	-0.27	0.827 (inactive)	-0.877	-1.38	-2.79 (inactive)	-1.71	0.664 (inactive)	-2.52 (inactive)	-0.59 (inactive)	1.39 (inactive)	2.42 (inactive)	-0.798 (inactive)	0.689 (inactive)	-1.78	0.117
